Screening results as filed in PubChem BioAssay.
A549 tox = Nrf2 qHTS screen for inhibitors: counterscreen for cytotoxicity; A549 ARE-Fluc cells, CellTiter-Fluor viability, 18-24 h; Potency, µM (highest dose often 46 µM), inactives show at the top dose activity change, negative = cytotoxicity, hits mostly inhibitors; hit rate 0.16% among 390,000; also: % is scaled to controls: 0 for no effect and ±100 for the full control effect
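A549 ARE-Fluc cells in 5% FBS OPTI-MEM, 5000 cells/well, rested 2 h then exposed to compounds in concentration-response for 18-24 h at 37 °C. Viability by CellTiter-Fluor fluorescence (Ex 405/Em 525) after 30 min; luciferase luminescence (BugLite, 15 min, RT) read afterwards.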
ELG1 DNA repair = qHTS screen for small molecules that inhibit ELG1-dependent DNA repair in human embryonic kidney (HEK293T) cells expressing luciferase-tagged ELG1; Potency, µM (series often up to 46.1 µM), for inactives: at the highest dose activity change, negative = inhibition, actives largely listed as inhibitors; HEK293T ELG1-luciferase reporter, luminescence, 16 h; DNA damage induced by 5-fluorouridine; hit rate 2.3% among 330,000; also: % is scaled to controls: 0 for no effect and ±100 for the full control effect; nearly all actives have a fitted effect of over 55% in size
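Luminescence from the luciferase reporter, measured 30 min after ONE-Glo reagent at room temperature, was the read-out. Beforehand, 2,000 cells per well were exposed for 16 hr at 37 °C to 5-fluorouridine together with compound or vehicle.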
Nrf2 inh = Nrf2 qHTS screen for inhibitors; A549 ARE-Fluc reporter, luciferase luminescence, 18-24 h; hit rate 2.1% among 360,000; Potency, µM (doses to about 46 µM), without a hit: at the top dose activity change, negative = inhibition, most hits filed as inhibitors; also: % is scaled to controls: 0 for no effect and ±100 for the full control effect; nearly all actives have a fitted effect of over 60% in size
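Nrf2 function is reported as luminescence of an ARE-controlled luciferase in A549 cells. Compounds were tested at several concentrations, and a CellTiter-Fluor read on the same wells flagged cytotoxicity.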
IDH1 R132H inh = qHTS for Inhibitors of mutant isocitrate dehydrogenase 1 (IDH1): qHTS. IDH1-R132H enzyme, NADPH consumption, diaphorase/resazurin fluorescence. Potency, µM (highest dose often 76.6 µM), without a hit: at the highest dose activity change, negative = inhibition, usual class: inhibitors. hit rate 0.093% among 390,000. AID 602179, 2012; also: % is scaled to controls: 0 for no effect and ±100 for the full control effect; nearly all actives have a fitted effect of over 65% in size
Target sequence (O75874 whole entry R132H, stated change not applied): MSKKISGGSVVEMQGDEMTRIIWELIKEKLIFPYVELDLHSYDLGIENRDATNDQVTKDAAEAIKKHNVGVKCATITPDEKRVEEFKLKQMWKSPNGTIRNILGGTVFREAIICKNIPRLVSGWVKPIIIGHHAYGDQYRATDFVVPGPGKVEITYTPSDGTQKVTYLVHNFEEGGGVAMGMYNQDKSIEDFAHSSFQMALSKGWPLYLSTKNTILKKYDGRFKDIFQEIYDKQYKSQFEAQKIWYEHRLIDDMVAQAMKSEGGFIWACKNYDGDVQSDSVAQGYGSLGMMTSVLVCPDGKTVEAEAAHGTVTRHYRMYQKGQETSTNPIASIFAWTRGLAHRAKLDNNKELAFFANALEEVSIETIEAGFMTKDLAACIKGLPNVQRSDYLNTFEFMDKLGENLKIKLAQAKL
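IDH1-R132H (0.5 ug/mL) preincubated 30 min with compound, then NADPH (0.016 mM) and alpha-KG (2 mM) added; 80 min at RT, pH 7.5. Remaining NADPH coupled via diaphorase/resazurin to fluorescence (540/590 nm); concentration-response curves normalized to no-enzyme control.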
Nrf2 activator = qHTS of Nrf2 Activators | AREc32 ARE-luciferase reporter (MCF7-derived line), luminescence, 24 h | Potency, µM (doses to about 46.1 µM), without a hit: top-dose activation, usual class: activators | hit rate 0.31% among 410,000; also: % of control where 0% means no effect; nearly all actives have a fitted effect of over 65% in size
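Luciferase luminescence (Steady-Glo, 30 min at room temperature) served as the read-out of ARE activation in AREc32 cells treated with compounds for 24 hr at 37 deg C.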
Numbers without * were called inactive; u = inconclusive; x = no result shown; ! = not confirmed by another sample. This is a sample that favours compounds with a hit; in the whole collection about 3.8% have one here. Calls follow the shape of the dose curve; as a rule, active = well fitted curve in the direction sought with a large enough effect; inconclusive = small, poorly fitted or top-dose-only effect, or another doubt; inactive = no such curve, though single readings can be large; an effect the other way counts as inactive or inconclusive. Potency is read from the fitted curve at half-maximal effect.

SMILES | A549 tox | ELG1 DNA repair | Nrf2 inh | IDH1 R132H inh | Nrf2 activator
CC(=O)OC1CC2(C)C(C(C)=O)CCC2C2CCC3=CC(=O)CCC3(C)C12 (stereo not given) | 2% | x | -5% | 1% | 0%
Oc1ccc(Nc2ccccc2F)c2cccnc12 | -3% | x | u | x | x
CN(C)S(=O)(=O)c1cccc(NC(=O)COc2ccc(C(=O)c3ccccc3)cc2)c1 | -8% | 13µM* | u | -4% | 4%
Cc1cc(C)n(-c2nc3ccccc3nc2Nc2cccc(C(F)(F)F)c2)n1 | 0% | x | 27% | 5% | -1%
COc1ccccc1CNC(=O)c1ccc(N2Cc3cccc(OC)c3Oc3ncccc32)s1 | -1% | x | u | -5% | 0%
CC(C)C(=O)NC(c1ccco1)c1ccc2cccnc2c1O (stereo not given) | -28% | 2.9µM* | u | 8% | 2%
CC(C)(C)OC(=O)Cc1nnc(CNC(=O)c2ccccc2)s1 | 1% | x | -12% | x | x
O=C(Nc1cc(Cl)ccc1Cl)c1ccco1 | 7% | u | 3% | 8% | 13µM*
Cc1nn(CCC(=O)O)c2nc(-c3cccnc3)cc(C(F)(F)F)c12 | 3% | -6% | 7% | 14% | 0%
COc1cc(-c2nnn(CC(=O)Nc3ccc(OC(F)(F)F)cc3)n2)cc(OC)c1OC | -17% | x | u | x | 9%
CCOC(=O)c1cnc2ccc(OC)cc2c1Nc1ccc(OCc2ccccc2Cl)cc1 | -14% | x | u | 5% | 0%
Cc1ccc(NC(=O)N2CCN(C(=O)c3nsc4ccccc34)CC2)cc1C | 1% | x | x | 6% | 5%
Cc1ccccc1NC(=O)CN(c1ccc(Cl)cc1Cl)S(=O)(=O)c1ccccc1 | -11% | x | u | -16% | 5%
Cc1ccc(NC(=O)CSc2nc3ccccc3n2CC(=O)N2CCC(C)CC2)cc1C | -29% | x | x | 8% | 0%
C[C@]12c3[nH]c4ccc(Cl)cc4c3CCN1C(=O)[C@@H](CC(=O)NCc1cccc(C(F)(F)F)c1)C[C@@H]2C(=O)N1CCCCC1 | u | 23µM* | -95% | 0% | -3%
CC(=O)Nc1nc2ccccc2n1Cc1ccc(Cl)cc1 | 0% | 13µM* | u | -11% | 1%
Cc1ccc(-c2nnc(Nc3cccc(O)c3)c3ccccc23)cc1S(=O)(=O)N1CCOCC1 | u | x | 16µM* | 2% | 7%
Cc1ccc(C)c(CNC(=O)CN2C(=O)CSc3ccc(S(=O)(=O)N(C)C)cc32)c1 | 5% | x | 25% | 0% | 1%
COc1ccc(OC)c(C2SCCN2S(=O)(=O)c2cccc(C(F)(F)F)c2)c1 (stereo not given) | -7% | u | 21µM* | -3% | -1%
O=C(Nc1ccc(F)cc1F)c1csc(-c2ccncc2)n1 | 5% | 10% | u | 14% | 12%
C=CCNC(=O)Cn1c(=O)c2c(ncn2CCC(C)C)n(Cc2ccccc2)c1=O | 3% | 10% | -23% | 11% | 0%
Cn1c(=O)n(Cc2ccccc2)c(=O)c2c1nc1n2CCCN1CCc1ccccc1 | -25% | 23µM* | 29µM* | 3% | 0%
CCOc1ccccc1OCC(=O)Nc1ccc(OC)c(S(=O)(=O)N2CCCCC2)c1 | 0% | u | -20% | 3% | -1%
O=C(CNc1ccc(Br)cc1)Nc1cccc(S(=O)(=O)N2CCCC2)c1 | u | -14% | 21µM* | 2% | 0%
CCN1C(=O)[C@H]2[C@@H](c3ccc(OC)cc3)N[C@]3(CCCN(Cc4ccc(OC)cc4)C3=O)[C@H]2C1=O | x | x | x | 0% | 0%
SMILES | A549 tox | ELG1 DNA repair | Nrf2 inh | IDH1 R132H inh | Nrf2 activator
COc1cccc(N2CCN(C(=O)C3CCN(S(=O)(=O)c4ccc5c(c4)CC(C)N5C(C)=O)CC3)CC2)c1 (stereo not given) | -1% | u | 7% | -3% | 0%
CC(C)Cn1c(N)c(C(=O)COC(=O)c2ccc(Cl)cc2)c(=O)n(C)c1=O | -13% | 18µM* | u | 0% | 4%
COc1cc(C(=O)N/N=C/c2sc(N3CCOCC3)nc2-c2ccccc2)cc(OC)c1OC | 0% | 12µM* | -15% | 2% | 0%
O=C(CSc1nc2ccccc2s1)NCC1CCCO1 (stereo not given) | 7% | 19% | 5% | -6% | 2%
COc1cccc(/C=C2\SC(=S)N(C(C)C(=O)NC3C=CS(=O)(=O)C3)C2=O)c1 (stereo not given) | 3% | 3% | 2% | -10% | 18µM*
Nc1c(-c2ccccc2)c(CSc2nc3ccccc3[nH]2)nn1-c1cccc(Cl)c1 | -18% | 2.9µM* | 23µM* | 2% | 6%
COc1ccc(S(=O)(=O)N2CCN(CCCOc3ccc(F)cc3)CC2)cc1OC | 0% | -17% | 23µM* | 0% | 0%
CCc1noc(C)c1C(=O)Oc1ccc(N(C)S(=O)(=O)c2ccccc2)cc1 | -9% | u | 16µM* | -2% | 3%
CC(CNC(=O)c1cc(COc2ccc3ncccc3c2)on1)c1ccccc1 (stereo not given) | -16% | 10µM* | 15µM* | 7% | 2%
CCS(=O)(=O)N1CCc2cc(C(=O)Nc3cc(C(F)(F)F)ccc3Cl)ccc21 | -1% | x | u | 4% | 0%
O=C(CCCCCNc1nc(=S)[nH]c2ccccc12)NCCc1ccc(Cl)cc1 | -7% | 0% | u | 0% | 5%
O=C(Nc1cccc2ncccc12)c1ccccc1Cl | 1% | -2% | -2% | -2% | 8%
Cc1ccn2cc(CNS(=O)(=O)c3ccc4ccccc4c3)nc2c1 | 11% | 1% | 11% | -4% | 0%
Cc1ccc2nc(Cl)c3cc(C(=O)NC4CCCCC4)sc3c2c1 | -1% | x | -7% | -10% | 2%
COc1ccc(/C=N/Nc2cc(C)nc(N3CCOCC3)n2)cc1OC | -12% | 3% | 28% | 7% | 3%
CCS(=O)(=O)Nc1ccc(C2=NN(C(=O)c3ccccc3)C(c3cccs3)C2)cc1 (stereo not given) | -21% | 16µM* | u | -9% | 0%
CCCC1(c2ccccc2)NC(=O)N(CC(=O)c2[nH]c(C)c(C(=O)OCC)c2C)C1=O (stereo not given) | -16% | 18µM* | x | -3% | 9%
O=C(C[n+]1ccc2ccccc2c1)c1ccccc1 | -2% | u | 1% | -1% | 9%
CCOc1ccc(NC(=O)CN(C)C(=O)c2ccccc2CCc2ccccc2)cc1OCC | -13% | 7.3µM* | 16% | 0% | 2%
